# In PubChem BioAssay:
# Values without a mark were called inactive. The rule behind the calls is not given here.
# Target: Pantothenate synthetase (Mycobacterium tuberculosis (strain ATCC 25618 / H37Rv)) (UniProt P9WIL5)
# Assay: Recombinant Mtb pantothenate synthetase (PanC) inhibitors, coupled enzyme, confirmatory (AID 375);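 note: 0% = full reaction with vehicle and 100% = no enzyme background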
# Conditions: coupled enzyme assay; at 10 µM, active compounds read high
# Chain of Pantothenate synthetase (Mycobacterium tuberculosis (strain ATCC 25618 / H37Rv)) (P9WIL5 whole entry, looked up): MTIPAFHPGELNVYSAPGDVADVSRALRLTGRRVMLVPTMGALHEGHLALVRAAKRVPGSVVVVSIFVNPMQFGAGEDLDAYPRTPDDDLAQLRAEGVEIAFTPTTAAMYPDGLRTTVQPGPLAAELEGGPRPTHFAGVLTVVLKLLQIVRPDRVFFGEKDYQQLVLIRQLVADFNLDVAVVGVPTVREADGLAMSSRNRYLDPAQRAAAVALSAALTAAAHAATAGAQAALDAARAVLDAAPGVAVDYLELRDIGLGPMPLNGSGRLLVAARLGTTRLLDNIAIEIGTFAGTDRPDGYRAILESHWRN
row,Structure (SMILES),inhibition
1,O=C(NC1CCS(=O)(=O)C1)N1CCCCC1 (stereo unspecified),7%
2,Cc1cc(O)c(NC(=O)c2ccc(Br)o2)cc1C,11%
3,Cc1ccc(C(C)C)c(OCCCN2CC(C)OC(C)C2)c1 (stereo unspecified),0%
4,Cc1ccc2c(CC(=O)OCc3csc(C)n3)coc2c1,0%
5,N#CC1=C(N)n2c(s/c(=C\c3ccco3)c2=O)=C(C#N)C1c1ccco1 (stereo unspecified),0%
6,CCOc1ncccc1C(=O)OCC(=O)Nc1ncc(C(F)(F)F)cc1Cl,1%
7,Cc1cc(C)n(C(=O)CCCCCC(=O)n2nc(C)cc2C)n1,6%
8,Cc1cc(Nc2ccc(C(=O)O)cc2)n2nc(C)nc2n1,7%
9,Cc1ccc(N2C(=O)c3ccccc3C2O)nc1 (stereo unspecified),1%
10,O=C(O)C1C2C=CC3(CN(C4CCCC4)C(=O)C13)O2 (stereo unspecified),4%
11,COc1ccccc1CNS(=O)(=O)c1ccc(NC(C)=O)cc1,0%
12,CCn1cc(C(=O)N2CCN(C(=O)c3ccco3)CC2)c2cc(OC)c(OC)cc2c1=O,0%
13,CCN(CC)CCCNS(=O)(=O)c1ccc(OC)cc1,3%
14,Cc1cc(Nc2ccccc2N2CCOCC2)n2ncnc2n1,0%
15,FC(F)(F)c1cc(-c2ccco2)nc(N2CCOCC2)n1,2%
16,COc1ccc2c(c1)[nH]c1c(=O)n(CC3CCCO3)cnc12 (stereo unspecified),1%
17,CCn1cc(SCC(=O)NCC2CCCO2)c2ccccc21 (stereo unspecified),0%
18,Cn1c(COc2ccccc2)nnc1SCC(=O)Nc1ccc(N2CCOCC2)c(Cl)c1,6%
19,CCN1CCN(c2ncc(C(=O)N3CCN(c4ccccc4OC)CC3)c3ccccc23)CC1,3%
20,CC(Oc1ccc(Cl)cc1Cl)C(=O)Nc1ncccn1 (stereo unspecified),0%
21,O=C(O)c1ccc2c(c1)C(=O)N(c1ccc(Cl)cn1)C2=O,8%
